This note sets out measurements from PubChem BioAssay.

Assay [1] is described as follows: P. berghei load reduction in hepatocytes – cell-based, HepG2, luciferase luminescence, HepG2 viability, primary screen (AID 624349; in the data active means parasite load remaining mostly below about 12%, no sharp cut-off; inactive means mostly above about 10%;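 further: 100% = mean of DMSO negative control wells on the same plate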). Conditions: P. berghei liver stage in HepG2, luciferase luminescence, concentration not given here; parasite load remaining: stronger effect = lower value; viability: measured here: HepG2 viability without parasites.
Assay [2] can be described thus: Wnt pathway potentiators raising nuclear beta-catenin – imaging, WNT3A-conditioned medium, mouse C2C12, NPC library, primary screen (AID 1117326; in the data active means nuclear beta-catenin stimulation mostly above about 4.2%, no sharp cut-off; inactive means mostly below about 10%). Conditions: stronger effect = higher value.
A short description of assay [3]: stimulators of insulin release from INS-1E, primary screen, cell-based, 5 mM glucose, NPC library (AID 1117329;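 active means compound raises insulin release from rat beta cells at 5 mM glucose, no numeric limit stated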). Conditions: rat INS-1E insulin secretion, at 10 µM, stronger effect = higher value.
Assay [4] is described as follows: growth inhibition of GSK3B-pretreated HCT116 cells – cell-based, CellTiter-Glo, 0.2 to 20 µM (AID 1117336;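 active means compounds lowering colon cancer cell viability after pretreatment blocking the GSK3B kinase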). Conditions: HCT116 viability after GSK3B inhibitor, at 20 µM, stronger effect = higher value. On the technique in general: Cellular ATP, detected with luciferase, serves as a proxy for viable cell number.
Assay [5] in a line: inhibition of endothelial tube formation, primary screen, imaging, VEGF stimulated, CD31 staining, tube area, NPC library (AID 1117340;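 active means compound that reduces growth-factor-driven endothelial tube area in a mixed cell culture, no cutoff stated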). Conditions: VEGF-stimulated ADSC/ECFC co-culture, at 10 µM, stronger effect = higher value.
Assay [6] is described as follows: GLP1 release stimulators, primary, NCI-H716, NPC library (AID 1117341). Conditions: NCI-H716 cells, at 10 µM, stronger effect = higher value.
The nature of assay [7]: HCT116 colon cancer cell growth inhibition, primary screen, CellTiter-Glo luminescence, NPC library (AID 1117342;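 active means compounds that lower survival of HCT116 colon cancer cells in the luminescence readout, no numeric limit stated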). Conditions: at 20 µM (top of the series).
Assay [8] can be described thus: reduced SW480 viability measured with CellTiter-Glo, NPC library, primary (AID 1117343;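 active means compounds that lower viability of the colon cancer cells in the luminescence readout, with no numeric limit stated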). Conditions: CellTiter-Glo luminescence; at 20 µM (top of the series) unless noted.
Assay [9] is described as follows: NPC library primary testing for decreased DLD-1 cell viability via CellTiter-Glo (AID 1117346;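 active means compounds that lower survival of DLD-1 colon cancer cells in the luminescence readout, no cutoff given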). Conditions: DLD-1 viability, CellTiter-Glo luminescence; at 20 µM (top of the series).
Assay [10] in a line: EMT-state selective cytotoxicity in co-culture – imaging, PC-3E GFP, TEM4-18 mCherry, primary screen (AID 1345086;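 active means compounds killing one labelled cell type while sparing the other, by normalised counts and ratio limits, not self-fluorescent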;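 on all read-outs here: cells exposed to compound for 72 h before imaging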;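 on red/green cell ratio (normalised): normalised mesenchymal count divided by normalised epithelial count so high means epithelial killing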). Conditions: PC-3E GFP / TEM4-18 mCherry co-culture, imaging cell counts, at 1 µM; for red/green cell ratio (normalised): actives lie on both sides, counts scaled to control wells, 1 = unselective.
The nature of assay [11]: viability loss with induced miR-34 in A549 – imaging, A549 dox-inducible miR-34, nuclei and caspase counts, primary screen (AID 1347080;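 active means compounds whose cell count with miR-34 switched on is under 0.7 times the count with it off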). Conditions: A549 miR-34 inducible, Hoechst nuclei count, 48 h.
Assay [12] has as its target NAD(+) hydrolase SARM1 (Homo sapiens) (UniProt Q6SZW1). The assay can be described thus: blocking NAD cleavage by SARM1 SAM-TIR – cell lysate, NAD-Glo luminescence (AID 1508614;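 active means compound whose remaining NAD level is above about 45 nM, limit read from the data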). Conditions: SAM-TIR HEK293T lysate NADase, at 1 µM, stronger effect = higher value.
Setting [13] is: measured here: epithelial PC-3E GFP cell survival.
[14] abbreviates: measured here: mesenchymal TEM4-18 mCherry cell survival.
Where [15] appears, read: stronger effect = lower value, cell number ratio, induced over uninduced.
Setting [16] is: measured here: relative caspase fold change +Dox/-Dox.
[17] abbreviates: measured here: total cells with miR-34 induction, stronger effect = lower value.
[18] abbreviates: measured here: total cells without miR-34 induction.

Molecules are shown by their SMILES. Values joined by “and” are separate entries in the source; they are usually repeats but may differ in a detail not shown here. Identical values can stand only once. Active and inactive are the calls of the source.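 How the source made its calls, unless noted: active means compound raises GLP1 secretion from the human gut endocrine cells, with no numeric limit stated; inactive means the rest.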

NAD(+) hydrolase SARM1 (Homo sapiens), sequence (Q6SZW1 whole entry, looked up): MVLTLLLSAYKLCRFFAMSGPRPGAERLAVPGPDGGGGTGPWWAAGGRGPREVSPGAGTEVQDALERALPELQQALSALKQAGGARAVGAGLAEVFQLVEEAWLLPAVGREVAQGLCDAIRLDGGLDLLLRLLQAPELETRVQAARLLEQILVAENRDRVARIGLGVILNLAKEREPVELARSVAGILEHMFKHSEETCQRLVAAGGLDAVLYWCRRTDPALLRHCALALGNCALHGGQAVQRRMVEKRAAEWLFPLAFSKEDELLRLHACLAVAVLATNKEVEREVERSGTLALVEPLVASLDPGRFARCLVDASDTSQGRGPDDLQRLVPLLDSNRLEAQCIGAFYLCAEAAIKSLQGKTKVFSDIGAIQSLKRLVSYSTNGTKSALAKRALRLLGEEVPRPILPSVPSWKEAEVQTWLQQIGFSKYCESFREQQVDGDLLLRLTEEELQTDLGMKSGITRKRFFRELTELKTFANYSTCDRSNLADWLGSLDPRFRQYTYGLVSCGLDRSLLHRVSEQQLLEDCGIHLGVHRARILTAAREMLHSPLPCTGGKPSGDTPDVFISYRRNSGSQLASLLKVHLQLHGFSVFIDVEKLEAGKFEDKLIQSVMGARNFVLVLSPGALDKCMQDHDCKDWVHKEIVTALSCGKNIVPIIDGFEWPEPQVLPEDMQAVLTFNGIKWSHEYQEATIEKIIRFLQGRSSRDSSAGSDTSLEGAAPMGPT

Broadly, the viability is a read-out of living cells in per cent, often relative to untreated cells. As to `CC(=O)OCC(=O)[C@@]1(O)CCC2C3CCC4=CC(=O)CC[C@]4(C)C3[C@@H](O)C[C@@]21C` (some centres not stated), the parasite load remaining in assay [1] was 123% (inactive) and 70.8% (inactive). Further, the viability in assay [1] was 73.9% and 90.3%. In addition, the nuclear beta-catenin stimulation in assay [2] (at 10 µM) is -1.1% (inactive); in [2] (stimulation, at 2 µM), -0.8%. For the same compound, the insulin secretion stimulation in [3] was -1.3% (inactive). Besides, the viability decrease in assay [4] was -8% (inactive). Moreover, the tube area decrease in assay [5] was 1.6% (inactive). In addition, the GLP1 secretion stimulation in [6] is -3.9% (inactive). Also, the inhibition of viability in [7] is -1.6% (inactive). Moreover, the viability decrease (inhibition) in assay [8] was -3% (inactive); in assay [9], -12.5% (inactive). Also, the red/green cell ratio (normalised) in assay [10] was 1.16 (inactive). For the same compound, the normalised cell number in [10] (setting [13]) came to 1.24; in assay [10] (setting [14]), 1.44. Further, the fold change was 0.742 (inactive) in assay [11] (setting [15]) and 1.6 in assay [11] (setting [16]). For the same compound, the cell count in assay [11] (setting [17]) was found to be 6930; in [11] (setting [18]), 9340.

As to `NC(=O)CCCCC1CCSS1` (configuration not stated), the nuclear beta-catenin stimulation in [2] (at 10 µM) is -0.8% (inactive); in [2] (stimulation, at 2 µM) it was 2.1%. Further, the insulin secretion stimulation in assay [3] was -0.6% (inactive). For the same compound, the viability decrease in assay [4] was -164% (inactive). Besides, the tube area decrease in [5] is 18% (inactive). In addition, the GLP1 secretion stimulation in [6] is -0.8% (inactive). Besides, the inhibition of viability in assay [7] is -10.3% (inactive). The values for the viability decrease (inhibition) in assay [8] and in assay [9] were -43.7% (inactive) and -25.4% (inactive), respectively. In addition, in assay [10], the red/green cell ratio (normalised) was 1.02 (inactive). Also, the normalised cell number in assay [10] (setting [13]) stood at 0.81; in assay [10] (setting [14]), 0.82. The fold change in assay [11] (setting [15]) was 0.89 (inactive); in [11] (setting [16]), 1.01. Moreover, the cell count in assay [11] (setting [17]) was 8370; in assay [11] (setting [18]), 9400. The remaining NAD in [12] is 10 nM (inactive).

With `CCOC(=O)c1ccc(O)cc1`, the parasite load remaining in assay [1] is 75.1% (inactive). Further, the viability in assay [1] worked out at 94.6%. In addition, the nuclear beta-catenin stimulation in [2] (at 10 µM) was -0.6% (inactive); in assay [2] (stimulation, at 2 µM) it was 0.9%. Besides, the insulin secretion stimulation in [3] was 5.1% (inactive). For the same compound, the viability decrease in assay [4] was 1.8% (inactive). Also, the tube area decrease in [5] was -5% (inactive). Further, in assay [6], the GLP1 secretion stimulation was 2.1% (inactive). In [7], the inhibition of viability was 4.1% (inactive). Further, the values for the viability decrease (inhibition) in [8] and in [9] were 29.4% (inactive) and 11.2% (inactive), respectively. The red/green cell ratio (normalised) in assay [10] is 0.82 (inactive). Also, the normalised cell number in assay [10] (setting [13]) was determined as 1.05; in assay [10] (setting [14]), 0.86. The fold change was 0.873 (inactive) in assay [11] (setting [15]) and 1.39 in assay [11] (setting [16]). Further, the cell count in assay [11] (setting [17]) was 10900; in assay [11] (setting [18]), 12500. For the same compound, in assay [12], the remaining NAD was 10 nM (inactive).

`OCCc1ccccc1`: in [1], the parasite load remaining is 52.9% (inactive). In [1], the viability was determined as 121%. For the same compound, the nuclear beta-catenin stimulation is 4.3% (inactive) in assay [2] (at 10 µM) and -0.1% in assay [2] (stimulation, at 2 µM). For the same compound, in assay [3], the insulin secretion stimulation was -0.8% (inactive). Moreover, the viability decrease in assay [4] is -30.2% (inactive). The tube area decrease in assay [5] was -4.7% (inactive). Also, the GLP1 secretion stimulation in [6] was -0.7% (inactive). The inhibition of viability in assay [7] is -7.95% (inactive). Besides, the figures for the viability decrease (inhibition) in assay [8] and in assay [9] were 11.9% (inactive) and -12.4% (inactive), respectively. For the same compound, the red/green cell ratio (normalised) in [10] is 0.97 (inactive). Moreover, the normalised cell number is 1.02 in assay [10] (setting [13]) and 1 in assay [10] (setting [14]). Further, the fold change in assay [11] (setting [15]) was 0.881 (inactive); in assay [11] (setting [16]), 7.55. For the same compound, the cell count in assay [11] (setting [17]) was 11500; in assay [11] (setting [18]), 13000. In [12], the remaining NAD is 10 nM (inactive).

As for `COc1cc(C(=O)NCCCCCC(=O)O)cc(OC)c1OC`, in assay [1], the parasite load remaining is 48.5% (inactive). For the same compound, the viability in [1] worked out at 104%. The nuclear beta-catenin stimulation in assay [2] (at 10 µM) is -0.1% (inactive); in [2] (stimulation, at 2 µM) it was -2.6%. In assay [3], the insulin secretion stimulation is 0.5% (inactive). Moreover, the viability decrease in assay [4] was 5.7% (inactive). For the same compound, the tube area decrease in [5] is 12.7% (inactive). The GLP1 secretion stimulation in [6] is -0.6% (inactive). The inhibition of viability in assay [7] was 6.2% (inactive). The viability decrease (inhibition) was -6.6% (inactive) in assay [8] and -0.7% (inactive) in [9]. Moreover, the red/green cell ratio (normalised) in assay [10] is 0.91 (inactive). For the same compound, the normalised cell number in assay [10] (setting [13]) was found to be 0.95; in assay [10] (setting [14]), 0.86. The figures for the fold change in [11] (setting [15]) and in assay [11] (setting [16]) were 0.815 (inactive) and 7.04, respectively. In addition, the cell count was determined as 11100 in [11] (setting [17]) and 13600 in assay [11] (setting [18]). In addition, the remaining NAD in assay [12] is 10 nM (inactive).
